Inconclusive results are not listed. Active and inactive are the calls of the source. Rule for the calls: active = hit-call score of the fitted dose curve at least 0.9, where 1 is the maximum; inconclusive = response in the unintended direction; inactive = score below 0.9.

The nature of this experiment: Tanguay_ZF_120hpf_PIG_legacy: (Legacy) Oregon State University Tanguay Lab 120 Hour Post-fertilization zebrafish Assay for Pigmentation Malformation (AID 2283650).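 Note: dechorionated Tropical 5D zebrafish embryos exposed singly from 6 to 120 hpf.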 As for the experimental part: Tanguay_ZF_120hpf_legacy is a whole embryo, multiplexed endpoint assay using zebrafish larvae exposed for 120 hours post fertilization on a 96-well plate.Tanguay_ZF_120hpf_PIG_legacy is one of one assay component(s) measured or calculated from the Tanguay_ZF_120hpf_legacy assay. It is designed to make measurements of zebrafish development as detected with brightfield microscopy of developing zebrafish embryos.Data from the assay component Tanguay_ZF_120hpf_PIG_legacy was analyzed into 1 assay endpoints. This assay endpoint, Tanguay_ZF_120hpf_PIG_legacy, was analyzed in the positive analysis fitting direction relative to DMSO as the negative control and baseline of activity. Using a type of morphology reporter, gain-of-signal activity can be used to understand changes in developmentals as they relate to the whole embryo. To generalize the intended target to other relatable targets, this assay endpoint is annotated to the zebrafish development intended target family, where the subfamily is embryonic pigmentation.
Zebrafish husbandry: Tropical 5D wild-type adult zebrafish were housed in at an approximate density of 1000 per 100 gallon tank at the Sinnhuber Aquatic Research Laboratory, Oregon State University, Corvallis, OR. Each tank was kept at standard laboratory conditions of 28C on a 14-h light/10-h dark photoperiod in fish water consisting of reverse osmosis water supplemented with a commercially available salt (Instant Ocean). Spawning funnels were placed into the tanks the night prior, and embryos were collected and staged. To increase bioavailability, the chorion was enzymatically removed using pronase (63.6mg/ml, >/= 3.5U/mg, Sigma-Aldrich: P5147) at 4 hours post fertilization (hpf) using a custom automated dechorionator.Chemical exposures: Six hpf dechorionated embryos were placed 1 embryo per well in a 96-well plate prefilled with 90 ul of EM using automated embryo placement systems (AEPS). Ten microliters of each row of dilution plate 2 was added to 2 exposure plates. The final DMSO concentration used was 0.64% (vol/vol). Thirty-two embryos were also exposed to 5uM trimethyltin chloride (positive control). Plates were sealed to prevent evaporation and foil covered to reduce light exposure and kept in a 28C incubator. Embryos were statically exposed until 120 hpf. At 24 hpf, embryos were assessed for photomotor response using a custom photomotor response analysis tool (PRAT) and for developmental toxicity endpoints (MO24: mortality at 24 hpf, DP: developmental progression, SM: spontaneous movement, and NC: notochord distortion). At 120 hpf, locomotor activity was measured using Viewpoint Zebralab and assessed for 18 endpoints. Zebrafish acquisition and analysis program (ZAAP), a custom program designed to inventory, acquire, and manage zebrafish data, was used to collect developmental endpoints as either present or absent (i.e., binary responses were recorded). If mortality occurred for an embryo (at either 24 or 120 hpf), the non-mortality endpoints were not measured.
As to `O=C(O)C1(c2ccc3c(c2)OC[C@H](Cc2ccc(-c4ccccc4)cc2)[C@H]3O)CCCC1`, the outcome was inactive. With `OCCN(CCO)CCO` the entry was “inactive”. With `COc1ccccc1N` the entry was “inactive”.

Consider `Oc1c(Cl)cc(Cl)cc1Cl`, for which the outcome was inactive. In the case of `CN(C)C(=S)S` it was “inactive”. Turning to `Clc1cccc(Cl)c1Cl`, the call was inactive.

On to `CC(C)O.CC(C)O.OCCN(CCO)CCO.OCCN(CCO)CCO.[Ti]`, for which the result was inactive. In the case of `Cc1cc(C)cc(C)c1` it was “inactive”; in that of `N#Cc1cccnc1`, “inactive”. With `Oc1cc(Cl)c(Cl)cc1Cl` the entry was “inactive”; with `CC(C)(C)c1ccccc1O`, “inactive”; with `O=C(N[C@H]1CN2CCC1CC2)c1ccc2c(c1)OCCO2`, “inactive”.

Values taken from PubChem BioAssay (EPA / NIEHS).
